PAD4 inh = PAD4 (human) enzyme inhibition; recombinant PAD4, RCA probe fluorescence polarization; inhibition, % at 6.36 µM; 330,000 tested, 0.41% active; Q9UM07; AID 485272;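 active means percent inhibition above a cutoff equal to the mean of all tested compounds plus 3 SD, cut at about 15% in these data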;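 further: 0% = PAD4 with RCA probe and DMSO and 100% = probe without PAD4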
PRMT1 inh = inhibitors of human PRMT1; recombinant PRMT1, activity-based probe fluorescence polarization; inhibition, % at 2.79 µM; 370,000 tested, 1.3% active;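 active means inhibition above about 21% made by adding two undisclosed values, limit read from the data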
Target sequence (Q99873 whole entry, looked up): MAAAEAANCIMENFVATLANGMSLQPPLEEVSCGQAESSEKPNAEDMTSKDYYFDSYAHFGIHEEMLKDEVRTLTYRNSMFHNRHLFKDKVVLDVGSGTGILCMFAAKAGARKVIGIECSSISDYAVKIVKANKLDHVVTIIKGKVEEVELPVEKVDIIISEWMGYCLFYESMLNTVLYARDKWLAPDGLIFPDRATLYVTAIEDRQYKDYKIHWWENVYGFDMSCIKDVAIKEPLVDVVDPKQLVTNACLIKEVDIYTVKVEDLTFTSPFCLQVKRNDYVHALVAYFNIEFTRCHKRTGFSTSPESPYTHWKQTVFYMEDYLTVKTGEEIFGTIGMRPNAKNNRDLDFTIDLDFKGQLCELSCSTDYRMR
PME-1 primary = blocks human protein phosphatase methylesterase 1; recombinant PME-1, FP-Rh probe fluorescence polarization; inhibition, % at 5.9 µM; 320,000 tested, 0.53% active;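 active means inhibition above the campaign mean of all compounds plus 3 SD, cut at about 26% in these data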;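 further: competitive labeling of PME-1 active site by serine hydrolase directed probe; 0% = PME-1 with DMSO and 100% = wells lacking PME-1 enzyme; inhibitors block probe labeling so polarization falls and inhibition rises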
Target sequence (Q9Y570 whole entry, looked up): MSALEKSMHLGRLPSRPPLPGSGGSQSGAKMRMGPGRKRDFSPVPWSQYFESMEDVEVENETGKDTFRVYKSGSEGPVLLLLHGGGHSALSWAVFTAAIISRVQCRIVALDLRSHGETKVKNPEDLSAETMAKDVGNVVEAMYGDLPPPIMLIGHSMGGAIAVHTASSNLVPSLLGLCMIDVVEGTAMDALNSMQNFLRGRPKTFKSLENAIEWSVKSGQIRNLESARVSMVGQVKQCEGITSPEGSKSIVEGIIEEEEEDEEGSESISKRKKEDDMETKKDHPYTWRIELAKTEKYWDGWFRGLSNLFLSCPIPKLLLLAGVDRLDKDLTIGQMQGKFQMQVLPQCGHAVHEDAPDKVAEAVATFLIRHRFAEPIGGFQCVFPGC
SIAE primary = human SIAE inhibition, primary screen; Q9HAT2; 370,000 tested, 0.69% active; SIAE FP-Rh probe binding, fluorescence polarization; inhibition, % at 9.66 µM;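 active means inhibition above a cutoff: mean of compounds within the control limits plus 3 SD of those, cut at about 17% in these data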;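 further: 0% = plate median of compound wells and 100% = probe without SIAE protein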
TCR-CD3 inh = blocks the human TCR-CD3 interaction; TAMRA-labeled TCR probe fluorescence, biochemical; inhibition, % at 9.4 µM; 360,000 tested, 0.37% active; AID 651800;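 further: recombinant mutant TCR 2C K166C tagged with TAMRA read by polarization; 0% = receptor in buffer alone and 100% = receptor with positive control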
Fam108B counter = counter-screen for RBBP9 inhibitors: inhibitors of mouse Fam108B. inhibition, % at 9.51 µM. AID 1947. 300,000 tested, 0.33% active. recombinant Fam108B, FP-Rh probe fluorescence polarization;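 active means inhibition above the screen mean inhibition plus 3 SD, computed separately per campaign, cut at about 18% in these data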;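 further: inhibitors lower polarization as less probe binds the enzyme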
Fam108b inh conf = confirmation of mouse Fam108b serine hydrolase inhibitors; shares compounds with Fam108B counter; recombinant Fam108b, FP-Rh probe fluorescence polarization; inhibition, % at 9.51 µM; 930 tested, 44% active;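 active means inhibition above a limit from the primary screen, the mean over all compounds plus 3 SD, cut at about 19% in these data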;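 further: 0% = median of active Fam108b wells and 100% = catalytically dead S170A mutant; inhibitors free the probe so polarization falls as inhibition rises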
Fam108b ABPP HTS = mouse ABHD17B inhibition; recombinant Fam108b, gel-based ABPP, fluorophosphonate probe; AID 588649; 260 tested, 44% active; shares compounds with Fam108B counter; inhibition, % at 20 µM; in the data active means inhibition above about 40%
PAD4 FP conf = confirmation of human PAD4 inhibitors. recombinant PAD4, RCA probe fluorescence polarization. shares compounds with PAD4 inh. AID 488796. inhibition, % at 6.36 µM. 1,200 tested, 28% active;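 active means mean inhibition across replicates above the hit cutoff set by the earlier primary screen, cut at about 15% in these data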;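 further: inhibitors block active-site labeling by the probe so polarization falls; 0% = PAD4 with probe and DMSO and 100% = probe without PAD4 enzyme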
BSA TAMRA ctr = BSA probe counter-screen for TCR-CD3 inhibitors. shares compounds with TCR-CD3 inh. TAMRA-labeled BSA probe fluorescence counterscreen. inhibition, % at 9.4 µM. 1,200 tested, 10% active. AID 652035; in the data active means inhibition above about 23%;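 further: 0% = buffer low control and 100% = reference high control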
TCR-CD3 inh conf = TCR-CD3 interaction inhibition, confirmation; shares compounds with TCR-CD3 inh; TAMRA-labeled TCR probe fluorescence binding assay; inhibition, % at 9.4 µM; 1,200 tested, 48% active
An asterisk follows results filed as active; nt = not tested or not shown. Rows were chosen to be rich in hits. Some 2.6% of all compounds tested hit in one or more screens of this group. Unless noted, no stated cut-off is given here; in the data, active means inhibition above about 19%; inactive means the rest.

SMILES | PAD4 inh | PRMT1 inh | PME-1 primary | SIAE primary | TCR-CD3 inh | Fam108B counter | Fam108b inh conf | PAD4 FP conf | others
O=c1[nH]c(Nc2ccccc2)cc2ccccc12 | 65* | 4 | 9 | -1 | -4 | 24* | 37* | 18* | Fam108b ABPP HTS=0
O[C@H](COc1ccc(F)cc1)CN1CCC(C(O)(c2ccccc2)c2ccccc2)CC1 | nt | -1 | nt | -11 | nt | nt | nt | nt
C=CCN(C(=O)[C@@H](CCCC)[C@@H](O)c1ccc2ccccc2c1)c1ccccc1 | nt | -3 | nt | 1 | nt | nt | nt | nt
COC(=O)C1(CO)NC(c2ccc(C)cc2)C2C(=O)N(c3ccccc3)C(=O)C21 (stereo not given) | 0 | 0 | 2 | -3 | 2 | 0 | nt | nt
C#CCNC(=O)C[C@@H]1C(=O)N2CCCC3=C2[C@@]1(C(=O)OCC)CCC3 | nt | 6 | nt | -5 | nt | nt | nt | nt
CCOc1cccc(/C=N/NC(=S)Nc2cc(S(=O)(=O)N3CCOCC3)ccc2N2CCOCC2)c1O | 3 | -4 | 32* | 9 | 21* | 18* | 13 | nt | BSA TAMRA ctr=-2;TCR-CD3 inh conf=3
CCc1ccc(CNc2ccc(O)cc2)cc1 | 15* | nt | 38* | nt | nt | 37* | 14 | 3
COc1cccc(-c2nc(NC(C)(C)C)c3ccccc3n2)c1O | -4 | -4 | 14 | 15 | -3 | 11 | nt | nt
C/C(=N\OCc1nc2ccccc2c(=O)n1/N=C/c1cc(C)cc([N+](=O)[O-])c1O)c1ccccc1 | 2 | 0 | -5 | 11 | 39* | 24* | 17 | nt | BSA TAMRA ctr=-6;TCR-CD3 inh conf=50*
Cc1cc(C)c(S(=O)(=O)/N=C2\C=C(Nc3ccc(C(=O)O)cc3)C(=O)c3ccccc32)c(C)c1 | 53* | 14 | 15 | 18* | 3 | 40* | 59* | 40* | Fam108b ABPP HTS=0
O=C(O)CCNc1ccc(NCCC(=O)O)c2c1C(=O)c1ccccc1C2=O | 22* | 27* | 27* | 13 | 28* | 36* | 26* | 11 | BSA TAMRA ctr=13;TCR-CD3 inh conf=42*
N#Cc1c(N2CCCC2)nc(N)c2c(N)nc(N3CCCC3)cc12 | 48* | 7 | 21 | -2 | 2 | 58* | 126* | 43* | Fam108b ABPP HTS=0
COc1cccc(C(C(=O)NCc2ccccc2)N2CCN(c3ccccc3F)CC2)c1OC (stereo not given) | nt | 1 | nt | 5 | 4 | nt | nt | nt
Cc1[nH]c2ccc(OCc3ccccc3)cc2c1CCN1C(=O)OC(C)(C)C1(C)O (stereo not given) | 6 | -5 | 4 | 4 | -2 | 0 | nt | nt
CCN(CC)C(=O)C1c2ccccc2Oc2ccccc21 | 80* | 14 | 70* | 4 | 8 | 47* | 3 | 7
COC(=O)[C@H](C)NC(=O)[C@@H]1CCCN1C(=O)CNP(=O)(OCc1ccccc1)OCc1ccccc1 | nt | -1 | nt | 2 | nt | nt | nt | nt
O=C(NCCN1CCC(Cc2ccccc2)CC1)C1CCCN(S(=O)(=O)c2ccc(Br)s2)C1 (stereo not given) | nt | -8 | nt | -5 | nt | nt | nt | nt
C#CCN1CC(N(C)CCOC(=O)c2ccc(C(C)(C)C)cc2)CS1(=O)=O (stereo not given) | nt | 6 | nt | 4 | nt | nt | nt | nt
C[C@H]1COc2c3ccc(I)cc3nn21 | nt | 1 | nt | 3 | nt | nt | nt | nt
O=C1CSc2ccc(C(=O)N3CCCC(C(=O)N4CCCCC4)C3)cc2N1 (stereo not given) | nt | 8 | nt | 6 | nt | nt | nt | nt
O=C(COC(=O)/C=C/c1cccs1)Nc1nc(-c2ccccc2)cs1 | -1 | -4 | 2 | 8 | 0 | -6 | nt | nt
CCn1c(SCC(N)=O)nc2cc(S(=O)(=O)N3CCOCC3)ccc21 | 0 | -6 | 1 | -7 | 10 | 0 | nt | nt
CN(C)c1ncc(C2=C(Cl)C(=O)C(N3CCCC3)=C(Cl)C2=O)s1 | 7 | 68* | 4 | 25* | 22* | 26* | -4 | nt | BSA TAMRA ctr=-15;TCR-CD3 inh conf=7
CC1=NN(c2cccc(C(=O)O)c2)C(=O)/C1=C\C=C\c1ccco1 | 6 | 27* | -7 | 12 | 19* | 24* | 29* | nt | BSA TAMRA ctr=-10;TCR-CD3 inh conf=15
C[C@@H]1CN([C@@H](C)CO)C(=O)c2cccc(NC(=O)Nc3cccc4ccccc34)c2O[C@H]1CN(C)S(=O)(=O)c1ccc(Cl)cc1 | nt | -5 | nt | 2 | nt | nt | nt | nt
SMILES | PAD4 inh | PRMT1 inh | PME-1 primary | SIAE primary | TCR-CD3 inh | Fam108B counter | Fam108b inh conf | PAD4 FP conf | others
O=[N+]([O-])c1ccc2nc(NCCCO)nc(-c3ccccc3)c2c1 | -4 | 18 | 1 | 3 | 0 | -4 | nt | nt
C=CCN(CC=C)C(=O)C1c2ccccc2Oc2ccccc21 | nt | -3 | nt | -4 | 7 | nt | nt | nt
COc1cc(NC(=O)c2cc(C)nc3ccccc23)cc(OC)c1OC | 29* | -1 | 4 | 7 | 4 | 1 | nt | 5
Cc1cc2c(s1)c1cnn(Cc3ccc(F)cc3F)c(=O)c1n2C | nt | -2 | nt | 4 | nt | nt | nt | nt
CN1C(=O)CC(N2CCC(C(N)=O)CC2)C1=O (stereo not given) | -5 | 7 | 6 | -2 | -1 | 3 | nt | nt
O=[N+]([O-])c1cc(Br)c(O)c(/C=N/Nc2nnnn2-c2cccc3ccccc23)c1 | -7 | 5 | 49* | 16 | 20* | 40* | 54* | nt | BSA TAMRA ctr=-15;TCR-CD3 inh conf=41*
O=S(=O)(c1cc(O)ccc1O)c1cccc2c(S(=O)(=O)c3cc(O)ccc3O)cccc12 | -4 | 12 | 14 | -3 | 25* | 36* | 32* | nt | Fam108b ABPP HTS=55*;BSA TAMRA ctr=-9;TCR-CD3 inh conf=12
O=C(NCCc1c[nH]c2ccccc12)OCc1cn(Cc2c(F)cccc2F)nn1 | nt | -7 | nt | 14 | nt | nt | nt | nt
CCn1c(CSc2nnc3ccccn23)nc2cc(C(=O)O)ccc21 | 47* | 3 | 41* | 54* | 67* | 50* | 55* | 77* | Fam108b ABPP HTS=0
O=C(O)CSc1cc(NS(=O)(=O)c2ccc(Cl)cc2)c2ccccc2c1O | 31* | 44* | 28* | 10 | 7 | 28* | 19* | -6
CC(=O)N1CC[n+]2c(-c3ccc(Cl)cc3)csc21 | 22* | 78* | 0 | -7 | -1 | 2 | nt | 6
CC(=O)N/C(N)=N/c1nc(=O)c2ccccc2s1 | 6 | 3 | 0 | 8 | 1 | 0 | nt | nt
c1coc(-c2nnc(-c3ccco3)nn2)c1 | -7 | 46* | -2 | 14 | 28* | 22* | 16 | nt | BSA TAMRA ctr=-10;TCR-CD3 inh conf=16
CCOC(=O)C1CCCN(C(=O)C2c3ccccc3Oc3ccccc32)C1 (stereo not given) | 94* | 11 | 66* | 4 | 5 | 41* | 6 | 11
COc1ccc(C(=O)Nc2nnc(Cc3ccc(OC)c(OC)c3)s2)c(OC)c1 | 22* | 7 | -2 | -12 | -3 | -1 | nt | 32*

High-throughput results deposited in PubChem BioAssay by The Scripps Research Institute Molecular Screening Center.
